Experimental data taken from PubChem BioAssay AID1159580 (chemical genetic matrix, 2015).
In all, about 5,500 compounds went through this assay and about 2,000 (36%) were called active. Not shown: some 18% with an inconclusive outcome. No stated cut-off is given here; in the data, active means normalized growth mostly below about 0.91 (no sharp cut-off); inconclusive means no clear call, values can overlap the other calls; inactive means mostly above about 0.92. The list shows a part of the results.

Test: chemical genetic growth profiling, strain panel (AID 1159580);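 further: tested at 20 µM; growth read once vehicle control cultures reached saturation at 30 °C; 1 = growth at the plate median or of vehicle wells; lower values mean less growth of the strain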
Details: growth OD

Measured: normalized growth

CN=C(N)NCCCC(N)C(=O)O (stereo unspecified)
inactive: S. cerevisiae deletion strains, locus YAL013W, strain DEP1, active compounds read low 1.02 | S. cerevisiae deletion strains, locus YBR021W, strain FUR4, active compounds read low 1.03 | S. cerevisiae deletion strains, locus YBR229C, strain ROT2, active compounds read low 1.01 | S. cerevisiae deletion strains, locus YCL029C, strain bik1, active compounds read low 0.996 | S. cerevisiae deletion strains, locus YDL035C, strain GPR1, active compounds read low 1.04 | S. cerevisiae deletion strains, locus YDL074C, strain BRE1, active compounds read low 1.05 | S. cerevisiae deletion strains, locus YDL101C, strain DUN1, active compounds read low 1.03 | S. cerevisiae deletion strains, locus YDL134C, strain PPH21, active compounds read low 1.01 | S. cerevisiae deletion strains, locus YDL185W, strain tfp1, active compounds read low 1.02 | S. cerevisiae deletion strains, locus YDL192W, strain arf1, active compounds read low 1.01 | S. cerevisiae deletion strains, locus YDR101C, strain arx1, active compounds read low 1.01 | S. cerevisiae deletion strains, locus YDR150W, strain NUM1, active compounds read low 1.02 | S. cerevisiae deletion strains, locus YDR162C, strain NBP2, active compounds read low 1.03 | S. cerevisiae deletion strains, locus YDR318W, strain mcm21, active compounds read low 1.04 | S. cerevisiae deletion strains, locus YDR388W, active compounds read low 0.993 | S. cerevisiae deletion strains, locus YDR502C, strain sam2, active compounds read low 1.01 | S. cerevisiae deletion strains, locus YEL061C, strain CIN8, active compounds read low 1.01 | S. cerevisiae deletion strains, locus YER110C, active compounds read low 0.997 | S. cerevisiae deletion strains, locus YER155C, strain BEM2, active compounds read low 1.01 | S. cerevisiae deletion strains, locus YER167W, strain BCK2, active compounds read low 1.05 | S. cerevisiae deletion strains, locus YGL078C, strain dbp3, active compounds read low 1.01 | S. cerevisiae deletion strains, locus YGL086W, strain mad1, active compounds read low 1.03 | S. cerevisiae deletion strains, locus YGL248W, strain PDE1, active compounds read low 1.01 | S. cerevisiae deletion strains, locus YGR078C, strain PAC10, active compounds read low 1.04 | S. cerevisiae deletion strains, locus YGR135W, strain pre9, active compounds read low 1.02 | S. cerevisiae deletion strains, locus YGR229C, strain SMI1, active compounds read low 1.05 | S. cerevisiae deletion strains, locus YGR252W, strain gcn5, active compounds read low 1.17 | S. cerevisiae deletion strains, locus YHR030C, strain SLT2, active compounds read low 1.01 | S. cerevisiae deletion strains, locus YHR079C, strain IRE1 (second series), active compounds read low 0.995 | S. cerevisiae deletion strains, locus YHR094C, strain hxt1, active compounds read low 0.986 | S. cerevisiae deletion strains, locus YHR129C, strain ARP1, active compounds read low 1.01 | S. cerevisiae deletion strains, locus YHR200W, strain rpn10, active compounds read low 1.02 | S. cerevisiae deletion strains, locus YIL066C, strain RNR3, active compounds read low 1.03 | S. cerevisiae deletion strains, locus YIL073C, strain SPO22, active compounds read low 1.09 | S. cerevisiae deletion strains, locus YIL125W, strain kgd1, active compounds read low 1.01 | S. cerevisiae deletion strains, locus YIR030C, strain dcg1, active compounds read low 0.997 | S. cerevisiae deletion strains, locus YJL095W, strain BCK1, active compounds read low 1.02 | S. cerevisiae deletion strains, locus YJL134W, strain LCB3, active compounds read low 1.02 | S. cerevisiae deletion strains, locus YJL168C, strain set2, active compounds read low 0.987 | S. cerevisiae deletion strains, locus YJL187C, strain SWE1 (second series), active compounds read low 1.02 | S. cerevisiae deletion strains, locus YJR043C, strain POL32, active compounds read low 1.06 | S. cerevisiae deletion strains, locus YJR075W, strain HOC1, active compounds read low 1.07 | S. cerevisiae deletion strains, locus YKL009W, strain mrt4, active compounds read low 1.03 | S. cerevisiae deletion strains, locus YKL068W, active compounds read low 1.01 | S. cerevisiae deletion strains, locus YKL085W, strain MDH1 (second series), active compounds read low 1.03 | S. cerevisiae deletion strains, locus YKL085W, strain MDH1, active compounds read low 1.03 | S. cerevisiae deletion strains, locus YKL190W, strain CNB1, active compounds read low 1.02 | S. cerevisiae deletion strains, locus YKR001C, strain vps1, active compounds read low 1.02 | S. cerevisiae deletion strains, locus YLR039C, strain RIC1, active compounds read low 1.07 | S. cerevisiae deletion strains, locus YLR058C, strain SHM2, active compounds read low 1.02 | S. cerevisiae deletion strains, locus YLR102C, strain apc9, active compounds read low 0.986 | S. cerevisiae deletion strains, locus YLR262C, strain YPT6, active compounds read low 1.1 | S. cerevisiae deletion strains, locus YLR268W, strain sec22, active compounds read low 1.01 | S. cerevisiae deletion strains, locus YLR330W, strain CHS5, active compounds read low 1.01 | S. cerevisiae deletion strains, locus YLR342W, strain FKS1 (second series), active compounds read low 1.09 | S. cerevisiae deletion strains, locus YLR371W, strain rom2, active compounds read low 0.975 | S. cerevisiae deletion strains, locus YLR418C, strain cdc73, active compounds read low 1.01 | S. cerevisiae deletion strains, locus YML016C, strain PPZ1, active compounds read low 1.02 | S. cerevisiae deletion strains, locus YML032C, strain rad52, active compounds read low 1.05 | S. cerevisiae deletion strains, locus YML124C, strain tub3, active compounds read low 1.01 | S. cerevisiae deletion strains, locus YMR078C, strain ctf18, active compounds read low 1 | S. cerevisiae deletion strains, locus YMR223W, strain ubp8, active compounds read low 1.04 | S. cerevisiae deletion strains, locus YMR263W, strain SAP30, active compounds read low 1.04 | S. cerevisiae deletion strains, locus YMR307W, strain GAS1, active compounds read low 1.14 | S. cerevisiae deletion strains, locus YNL067W, strain RPL9B, active compounds read low 1.02 | S. cerevisiae deletion strains, locus YNL128W, strain TEP1, active compounds read low 1.03 | S. cerevisiae deletion strains, locus YNL153C, strain GIM3, active compounds read low 1.03 | S. cerevisiae deletion strains, locus YNL233W, strain BNI4, active compounds read low 1.03 | S. cerevisiae deletion strains, locus YNL250W, strain rad50, active compounds read low 1.02 | S. cerevisiae deletion strains, locus YNL271C, strain bni1, active compounds read low 1.01 | S. cerevisiae deletion strains, locus YNL298W, strain CLA4, active compounds read low 1.04 | S. cerevisiae deletion strains, locus YNL307C, strain MCK1, active compounds read low 1.02 | S. cerevisiae deletion strains, locus YNL322C, strain KRE1, active compounds read low 1.02 | S. cerevisiae deletion strains, locus YNR052C, strain pop2, active compounds read low 1 | S. cerevisiae deletion strains, locus YOL006C, strain TOP1, active compounds read low 1.05 | S. cerevisiae deletion strains, locus YOL012C, strain htz1 1.01 | S. cerevisiae deletion strains, locus YOL147C, strain pex11, active compounds read low 0.995 | S. cerevisiae deletion strains, locus YOR061W, strain CKA2, active compounds read low 1.02 | S. cerevisiae deletion strains, locus YOR069W, strain VPS5, active compounds read low 1.01 | S. cerevisiae deletion strains, locus YOR136W, strain idh2, active compounds read low 1.02 | S. cerevisiae deletion strains, locus YOR144C, strain elg1, active compounds read low 1.01 | S. cerevisiae deletion strains, locus YOR184W, strain ser1, active compounds read low 1.07 | S. cerevisiae deletion strains, locus YOR316C, strain cot1, active compounds read low 0.99 | S. cerevisiae deletion strains, locus YPL055C, strain LGE1, active compounds read low 1.1 | S. cerevisiae deletion strains, locus YPL241C, strain CIN2, active compounds read low 1.02 | S. cerevisiae deletion strains, locus YPR119W, strain clb2, active compounds read low 0.984 | S. cerevisiae deletion strains, locus YPR141C, strain kar3, active compounds read low 1.02 | S. cerevisiae deletion strains, locus YPR163C, strain tif3, active compounds read low 1 | S. cerevisiae deletion strains, locus YPR167C, strain met16, active compounds read low 1.01 | S. cerevisiae deletion strains, strain wtn01, active compounds read low 0.994 | S. cerevisiae strains, strain wild type, active compounds read low 1.03
